Experimental data from ChEMBL document CHEMBL1157539, “Thousands of chemical starting points for antimalarial lead identification” (Nature, 2010).

What follows are compounds tested on Plasmodium falciparum (assay: GSK_TCMDC: Inhibition of Plasmodium falciparum 3D7 in whole red blood cells, using parasite LDH activity as an index of growth. Test compounds present at 2uM).
Type: functional

Row | Compound | Inhibition [%]
1 | Oc1ccc2[nH]cc(C3CCN(CCC(c4ccccc4)c4ccccc4)CC3)c2c1 | 90
2 | CN1CCN(CC2(Nc3nccc(NCCc4cn(C)c5ccccc45)n3)CCCCC2)CC1 | 91
3 | CCn1ccc2c(N3CCCS3(=O)=O)cc(C(=O)N[C@@H](Cc3ccccc3)[C@H](O)CNC3CCCCC3)cc21 | 97
4 | COc1ccc(N2CCc3c(-c4cccc5cnccc45)cc(C)nc32)c(C)c1 | 96
5 | CC(C)c1ccc(CN(C)CCCCNC(=O)c2ccc(NC(=O)c3ccc(Cl)cc3)cc2)cc1 | 92
6 | COc1cccc(Nc2nccc(NCC(O)c3cccc(C(F)(F)F)c3)n2)c1 (stereo not given) | 96
7 | COC(=O)c1ccc(C2OC3(C(=O)c4ccccc4C3=O)C(OC)=C2Cl)cc1C(C)=O (stereo not given) | 99
8 | CC(C)(C)c1ccc(NC(=O)c2cccc(CN3CCN(Cc4cccc(O)c4)CC3)c2)cc1.O=C(O)C(F)(F)F | 92
9 | CCN(CC)CCCSc1ccc(-c2ccc(SCCCN(CC)CC)cc2)cc1 | 87
10 | CCOC(=O)c1ccc(N(CCCN(CCCN(c2ccc(C(=O)OCC)cc2)S(=O)(=O)c2ccc(C)cc2)CCc2ccc(O)cc2)S(=O)(=O)c2ccc(C)cc2)cc1 | 96
11 | N#CCCN1CCN(Cc2cccc(-c3ccc(-c4nc5cc(C(F)(F)F)ccc5[nH]4)cc3)c2)CC1.O=C(O)C(F)(F)F | 100
12 | COc1ccc(Nc2ncc(OC)c(Nc3ccccc3C(N)=O)n2)cc1N1CCN(C)CC1.O=CO | 100
13 | Br.CCCN(CCCCCCN(CCC)CCc1ccc(O)c(O)c1)CCc1ccc(O)cc1 | 90
14 | Cc1cc2nc(N=C3NC4(c5ccccn5)NC(=Nc5nc6cc(C)c(C)cc6[nH]5)NC4(c4ccccn4)N3)[nH]c2cc1C.O=C(O)C(F)(F)F (stereo not given) | 87
15 | O=C(O)C(F)(F)F.O=S(=O)(/C=C/c1ccccc1)N(Cc1ccc(-c2ccc(CNCCOc3ccccc3)cc2)cc1)CC1CCCCN1 (stereo not given) | 99
16 | N#Cc1cccc(CN2CCCN(Cc3cccc(C(=O)Nc4ccc(Cl)cc4)c3)CC2)c1.O=C(O)C(F)(F)F | 82
17 | COc1ccc(CNC2CCN(c3ccc(NC(=O)c4cccc(Cl)c4)cc3)CC2)cc1OC | 96
18 | Cc1cc(OCCCNC(=N)c2ccc3ccccc3c2)c(C(C)C)cc1Cl.Cc1ccc(S(=O)(=O)O)cc1 | 95

Row | Compound | Inhibition [%]
19 | N#Cc1ccc(-c2ccc(C(=O)NC3CCN(CCN4CCC(c5cn(CCO)c6ccccc56)CC4)CC3)cc2)cc1 | 100
20 | Cc1ccc(CCNCC(O)c2cccc(C(F)(F)F)c2)cc1.Cl (stereo not given) | 94
21 | COc1cc(NC(=O)C(c2ccc(Cl)cc2)C(C)C)cc(OC)c1 (stereo not given) | 99
22 | CCCCCCN1CCC(NCc2cccc3ccccc23)CC1.O=C(O)C(F)(F)F | 95
23 | N#Cc1ccc(CN2CCC(NC(=O)c3ccc(-c4nnc(-c5cccc6ccccc56)o4)cc3)CC2)cc1 | 98
24 | Cc1cccc(C(=O)Nc2ccnc(N(C)CCCN(C)Cc3cccc(O)c3)c2)c1.O=C(O)C(F)(F)F | 94
25 | FC(F)(F)c1ccc2[nH]c(-c3ccc(-c4cccc(CNCCc5cccnc5)c4)s3)nc2c1.O=C(O)C(F)(F)F | 100
26 | Cc1onc(-c2ccc(Cl)cc2)c1-c1ccnn1S(=O)(=O)c1ccc(Cl)cc1 | 100
27 | Cc1cc(NC(=O)Nc2ccc(I)c(OCCN(C)C)c2)ccc1Br.Cl | 100
28 | Cc1nc2cc(/C=C/C(=O)NC3CCC(CCN4CCc5ccc(C#N)cc5CC4)CC3)ccc2[nH]1.Cl (stereo not given) | 88
29 | CCN(CC)CCCN(CCCN(CC)CC)c1cc(C)nc(Nc2ccc3cc(Br)ccc3c2)n1.Cl | 100
30 | Clc1ccc(-c2ccc(CNCCCN3CCCC3)cc2)cc1 | 91
31 | Cc1ccc(-c2ccc3c(c2)C=C(C(=O)NC2CCN(CCNC(=O)c4cccs4)CC2)CCC3)cc1.O=C(O)C(F)(F)F | 90
32 | CCC(C)CN1C(=O)C(c2ccccc2)(c2ccccc2)N=C1N.O=CO (stereo not given) | 98
33 | CCOc1cc(Cl)c(C(C)NC(=O)c2cccc(OC)c2)cc1OCC (stereo not given) | 98
34 | CN1CCN(CCCN(Cc2csc(-c3ccc(CNCc4ccccc4)cc3)n2)S(=O)(=O)c2ccccc2)CC1.O=C(O)C(F)(F)F | 99
35 | COC(=O)c1cccc(CNCc2cccc(-c3ccc(-c4nc5cccc(C)c5[nH]4)s3)c2)c1.O=C(O)C(F)(F)F | 100
